Assay results published in PubChem BioAssay (NCI).
The panel holds about 79,000 compounds, 15% with a hit somewhere; the sample as a whole holds those more often. A number with no mark means an inactive call. Active and inactive are the calls of the source. Rule as the data show it: active = growth inhibition above about 70%; inactive = the rest.

assay: NCI Yeast Anticancer Drug Screen. Data for the bub3 strain (AID 167); conditions: S. cerevisiae bub3 mutant strain, at 50.0 µM (retest, dose inferred, filed as 5.0), stronger effect = higher value
Method in brief: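 Inhibition values come from growth of compound-treated mutant yeast normalised to vehicle-treated controls.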

SMILES	growth inhibition
N#C/C(=N\O)C(N)=O	86% (active)
COc1ccc(C(N)=O)cc1	-5%
CC1=C(/C=C/C(C)=C/C(=O)O)C(C)(C)CCC1	64%
CC(=O)Oc1c(Br)cc(Br)cc1C(OC(C)=O)OC(C)=O	99% (active)
CCCCCCN(CCCCCC)CCCCCCCCCCCO	99% (active)
COc1cccc(NC(=O)c2c(SC)n[nH]c2N)c1	99% (active)
O=C(O)/C=C\C(=O)NNc1ccccc1	99% (active)
Oc1ccc(Cc2cccc(Cl)c2)c(O)c1	92% (active)
C=COC(=O)c1ccccc1C(=O)OCCCC	27%
O=C(O)c1ccc(-c2ccccc2)cc1	42%
N#CC(c1ccccc1)C(c1ccccc1)c1ccccc1 (stereo not drawn)	87% (active)
CC(C)(C)c1cc([N+](=O)[O-])c(O)c([N+](=O)[O-])c1	74% (active)
CSC(SC)=C(C#N)C(=O)Nc1cccc(Cl)c1	99% (active)
CCOC(=O)C(NC(C)=O)C(=O)c1ccccc1 (stereo not drawn)	-1%
O=[N+]([O-])/C=C/c1cccs1	100% (active)
C/C(=N\Nc1ccc(Cl)cc1)C(=O)O	99% (active)
CC(=O)Nc1ccc(/C=N/NC(=S)NCC(C)C)cc1	9%
CCCCN(CCCC)C(=O)C(C)OC(C)=O (stereo not drawn)	-8%
C=CCCCCCCCCC(=O)NN	85% (active)
C1CCC(CCCc2nn[nH]n2)CC1	78% (active)

SMILES	growth inhibition
CSS(C)(=O)=O	99% (active)
Clc1ccc(-n2ncc3c(Cl)nc(Cl)nc32)cc1	99% (active)
C(CCc1nn[nH]n1)CCC1CCCCC1	98% (active)
Oc1ccc(/C=C/c2ccc(Cl)cc2)cc1	98% (active)
Cc1ccc2[nH]cc(CC(=O)O)c2c1	100% (active)
CN(C)c1cc(N)c(Cc2c(N)cc(N(C)C)cc2Cl)c(Cl)c1	97% (active)
O=C1c2ccccc2-c2ccc(O)cc21	87% (active)
CC(=O)Oc1ccc(OC(C)=O)c2c1CC=CC2	8%
O=c1c2ccccc2ncn1O	89% (active)
CC(C)(C)C(=O)CC(c1ccccc1)c1ccccc1	22%
Cc1cccc(N=NC(C#N)C#N)c1	94% (active)
CC(=O)Nc1nc(-c2ccccc2)cs1	6%
CC(C)c1cc([N+](=O)[O-])c(O)c([N+](=O)[O-])c1	89% (active)
CC(C)NC(=O)C(C)O (stereo not drawn)	-2%
CN(C)CNC(=S)S	100% (active)
CCCCNC(=O)C(C)O (stereo not drawn)	-2%
COc1cccc(NC(=O)c2c(SC)c(C#N)c(=O)n(N)c2N)c1	99% (active)
COc1ccc(/C(C#N)=C/c2cccc(N)c2)cc1	42%
CCCCC(CC)CNC(=O)CI (stereo not drawn)	76% (active)

assay: NCI Yeast Anticancer Drug Screen. Data for the mlh1 rad18 strain (AID 175); conditions: S. cerevisiae mlh1 rad18 strain growth inhibition; at 5.0 µM (retest, dose inferred, filed as 0.5); stronger effect = higher value
Method in brief: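 Growth inhibition of the yeast strain was measured after compound exposure and expressed relative to vehicle-treated controls. The strain carries defined defects in DNA damage repair.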

SMILES	growth inhibition
N#C/C(=N\O)C(N)=O	26%
COc1ccc(C(N)=O)cc1	16%
CC1=C(/C=C/C(C)=C/C(=O)O)C(C)(C)CCC1	-36%
CC(=O)Oc1c(Br)cc(Br)cc1C(OC(C)=O)OC(C)=O	-5%
CCCCCCN(CCCCCC)CCCCCCCCCCCO	11%
COc1cccc(NC(=O)c2c(SC)n[nH]c2N)c1	11%
O=C(O)/C=C\C(=O)NNc1ccccc1	-7%
Oc1ccc(Cc2cccc(Cl)c2)c(O)c1	-3%
C=COC(=O)c1ccccc1C(=O)OCCCC	18%
O=C(O)c1ccc(-c2ccccc2)cc1	-1%
N#CC(c1ccccc1)C(c1ccccc1)c1ccccc1 (stereo not drawn)	-24%
CC(C)(C)c1cc([N+](=O)[O-])c(O)c([N+](=O)[O-])c1	2%
CSC(SC)=C(C#N)C(=O)Nc1cccc(Cl)c1	56%
CCOC(=O)C(NC(C)=O)C(=O)c1ccccc1 (stereo not drawn)	-35%
O=[N+]([O-])/C=C/c1cccs1	4%
C/C(=N\Nc1ccc(Cl)cc1)C(=O)O	-29%
CC(=O)Nc1ccc(/C=N/NC(=S)NCC(C)C)cc1	-1%
CCCCN(CCCC)C(=O)C(C)OC(C)=O (stereo not drawn)	-38%
C=CCCCCCCCCC(=O)NN	-25%
C1CCC(CCCc2nn[nH]n2)CC1	13%

SMILES	growth inhibition
CSS(C)(=O)=O	3%
Clc1ccc(-n2ncc3c(Cl)nc(Cl)nc32)cc1	99% (active)
C(CCc1nn[nH]n1)CCC1CCCCC1	-16%
Oc1ccc(/C=C/c2ccc(Cl)cc2)cc1	13%
Cc1ccc2[nH]cc(CC(=O)O)c2c1	85% (active)
CN(C)c1cc(N)c(Cc2c(N)cc(N(C)C)cc2Cl)c(Cl)c1	1%
O=C1c2ccccc2-c2ccc(O)cc21	-11%
CC(=O)Oc1ccc(OC(C)=O)c2c1CC=CC2	-20%
O=c1c2ccccc2ncn1O	-12%
CC(C)(C)C(=O)CC(c1ccccc1)c1ccccc1	-13%
Cc1cccc(N=NC(C#N)C#N)c1	-9%
CC(=O)Nc1nc(-c2ccccc2)cs1	-11%
CC(C)c1cc([N+](=O)[O-])c(O)c([N+](=O)[O-])c1	24%
CC(C)NC(=O)C(C)O (stereo not drawn)	2%
CN(C)CNC(=S)S	97% (active)
CCCCNC(=O)C(C)O (stereo not drawn)	3%
COc1cccc(NC(=O)c2c(SC)c(C#N)c(=O)n(N)c2N)c1	8%
COc1ccc(/C(C#N)=C/c2cccc(N)c2)cc1	-30%
CCCCC(CC)CNC(=O)CI (stereo not drawn)	-13%
